Screening results from PubChem BioAssay.
Hits are enriched below; roughly 2% of the tested compounds scored in any of these assays.
PKM2 act = PKM2 (human) enzyme activation; purified PKM2, Kinase-Glo ATP luminescence, activation; response scale: 0% is enzyme alone, no compound; P14618; 260,000 compounds, 0.34% hits; Potency, µM (doses to about 57.5 µM), actives largely listed as activators; AID 1631; also: nearly all actives have a fitted effect of over 55% in size
Target sequence (P14618 whole entry, looked up): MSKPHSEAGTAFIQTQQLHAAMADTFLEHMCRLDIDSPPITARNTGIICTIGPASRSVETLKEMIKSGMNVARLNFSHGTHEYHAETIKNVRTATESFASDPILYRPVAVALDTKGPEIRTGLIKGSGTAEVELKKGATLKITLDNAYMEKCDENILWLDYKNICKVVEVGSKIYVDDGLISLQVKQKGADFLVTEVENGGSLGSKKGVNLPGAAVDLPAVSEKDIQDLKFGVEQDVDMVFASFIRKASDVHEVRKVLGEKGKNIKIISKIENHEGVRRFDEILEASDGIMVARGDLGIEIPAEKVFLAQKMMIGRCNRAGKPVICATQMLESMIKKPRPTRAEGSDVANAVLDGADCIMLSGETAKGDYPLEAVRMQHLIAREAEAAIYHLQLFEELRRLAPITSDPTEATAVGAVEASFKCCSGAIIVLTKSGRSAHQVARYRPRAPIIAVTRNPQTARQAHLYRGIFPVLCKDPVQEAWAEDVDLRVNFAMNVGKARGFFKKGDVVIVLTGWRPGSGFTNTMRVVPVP
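ATP formation by purified human PK-M2, quantified via coupled luciferase luminescence after 1 h at room temperature with 0.1 mM ADP and 0.5 mM PEP final.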
ClpP mod = qHTS Assay for Activators of ClpP. 340,000 compounds, 1.9% hits. Potency, µM (titrated, usually from 57.5 µM). ATP-dependent Clp protease proteolytic subunit (Bacillus subtilis (strain 168)), P80244. purified B. subtilis ClpP, FRET peptide cleavage, 20 min; active = well fitted falling curve with a large enough effect; inconclusive = small, poorly fitted or top-dose-only effect; inactive = no such curve, though single readings can be large or run the other way; also: the source files actives as falling curves though it sought activators and does not explain the sign; nearly all actives have a fitted effect of over 65% in size
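Purified B. subtilis ClpP, 10 microg/mL final in Tris/HCl pH8 with KCl, BSA, glycerol and Tween-20, cleaved an Abz/nitrotyrosine-quenched decapeptide. Fluorescence (ex 320, em 430) was read at 0 and 20 min at room temperature. Delta was normalized to 5.8 microM ADEP and DMSO/no-enzyme controls.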
NPSR antag = antagonists of human neuropeptide S receptor cAMP signaling. Potency, µM (doses to about 38.3 µM), actives largely listed as inhibitors. Q6W5P4. 220,000 compounds, 1% hits. AID 1461. CHO-NPSR cells, cAMP TR-FRET, antagonist mode; also: nearly all actives have a fitted effect of over 50% in size
IL2 activator = IL-2 activation; 360,000 compounds, 0.065% hits; IL-2 activation reporter assay, cell-based qHTS; stimulated with anti-CD3/CD4/CD28 beads; in transgenic mouse T cells; activation, % (series mostly up to about 46 µM); in the data active = activation above about 50%; inconclusive = mostly about 30% to 49%
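Screening format: compound pinned onto unstimulated transgenic mouse T cells, 60 min incubation, then anti-CD3/anti-CD4/anti-CD28 bead stimulation for 18 hours at 37 degrees C, followed by EGFP and DsRed detection.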
HeLa tox = reduces HeLa cell viability in PKM2 activator counter-screen; shares compounds with PKM2 act; activity change, negative = cytotoxicity, % at 57.5 µM; HeLa viability, CellTiter-Glo ATP luminescence, 24 h; 230 tested, under 10 active; AID 1898
A number is an active result; 0 = inactive; ? = inconclusive; - = not tested or not shown. Unless noted, calls follow the shape of the dose curve; as a rule, active = well fitted curve in the direction sought with a large enough effect; inconclusive = small, poorly fitted or top-dose-only effect, or another doubt; inactive = no such curve, though single readings can be large; an effect the other way counts as inactive or inconclusive.

SMILES	PKM2 act	ClpP mod	NPSR antag	IL2 activator	HeLa tox
Cc1ccc(-c2cc(C(=O)O)c3ccccc3n2)s1	-	0	-	0	-
O=S(=O)(NCCCCNS(=O)(=O)c1c(F)cccc1F)c1ccc2c(c1)OCCO2	-	-	-	0	0
Cc1cc2nnc(SCC(=O)Nc3ccc(Cl)cc3)n2c(N)n1	?	-	-	0	-
NC(=O)c1cc([N+](=O)[O-])ccc1NCc1cccc2ccccc12	-	0	-	0	-
COC(=O)c1[nH]c2ccccc2c1NS(=O)(=O)c1ccc(F)c(C)c1	10µM	0	0	0	0
Cc1ccc(NC(=O)CSc2nc3ccc(NC(=O)CCc4ccccc4)cc3s2)c(C)c1	-	0	-	-	-
O=S(=O)(c1ccccc1F)N1CCN(c2nc3ccccc3s2)CC1	0	-	0	0	-
CC(NC(=O)c1ccc(Cl)c(S(=O)(=O)NC2CC2)c1)c1ccco1 (stereo not drawn)	-	0	-	0	-
Cn1c(SCC(=O)NC2CCCC2)nc2c(c1=O)SCC2	0	0	-	0	-
O=S(=O)(c1ccc2c(c1)OCCO2)N1CCN(S(=O)(=O)c2ccccn2)CC1	-	-	-	0	0
O=C(Cn1ncc2c3ccccc3n(Cc3ccccc3F)c2c1=O)NC1CC1	-	0	-	0	-
CCn1c(C)nc2cc(C(=O)N/N=C/c3ccc(O)c(O)c3O)ccc21	3.2µM	-	0	0	0
Cc1ccc(CCNS(=O)(=O)c2c(C)nc3sc(C)c(C)n3c2=O)cc1	-	6.3µM	-	-	-
CC(O)c1cc2c(s1)c1cnn(Cc3ccccc3F)c(=O)c1n2C (stereo not drawn)	-	-	-	0	0
CCCCN(C)CCCNC(=O)c1cc(-c2ccc(Br)s2)nc2ccccc12	-	0	-	-	-
O=C(COC(=O)C1CC(=O)N(Cc2ccco2)C1)c1ccc(OC(=O)c2ccccc2)cc1 (stereo not drawn)	0	0	0	0	-
CC(=O)N(c1ccccc1)C1SC(=O)N(c2ccccc2)C1=O (stereo not drawn)	0.56µM	0	0	0	0
OC(CNCCNc1ncccc1C(F)(F)F)Cn1ccc2ccccc21 (stereo not drawn)	0	0	0	0	-
N#CC(C#N)=C1c2cc(S(N)(=O)=O)ccc2-c2ccc(S(N)(=O)=O)cc21	0.71µM	0	0	0	0
CN(C)Cc1c(C(=O)N/N=C/c2cccc(OCc3ccccc3)c2)nnn1-c1nonc1N	-	0	-	0	-
COc1cc(F)c(S(=O)(=O)N2CCN(S(=O)(=O)c3ccc4c(c3)OCCO4)CC2)c(F)c1	-	-	-	-	0
COc1ccc(CCNC(=O)CSc2ccc3ccccc3c2)cc1OC	0	0	0	0	-
COc1ccc(C(=O)O)cc1NCc1ccc(C)s1	0	-	-	0	-
Cc1cc2c(s1)c1cnn(Cc3cccc(F)c3F)c(=O)c1n2C	-	-	-	-	0
COc1ccccc1OCC(=O)NC1CC(=O)N(c2ccc3c(c2)OCCO3)C1 (stereo not drawn)	-	0	-	-	-
SMILES	PKM2 act	ClpP mod	NPSR antag	IL2 activator	HeLa tox
Cc1cccc(NS(=O)(=O)c2cc3c(cc2C)n(C)c(=O)c(=O)n3C)c1	0.4µM	0	-	0	0
CCN(CC(=O)NCc1cccs1)C(=O)c1ccc(S(=O)(=O)N(C)C)cc1	0	-	0	0	-
O=C(O)c1ccccc1-c1nc(-c2ccccc2)c(-c2ccccc2)[nH]1	0	-	0	0	-
CC(C)c1cc2c(s1)c1cnn(Cc3ccccc3F)c(=O)c1n2C	-	-	-	-	?
CCn1c2cc(C)sc2c2cnn(Cc3ccccc3F)c(=O)c21	-	-	-	-	0
COc1ccc(S(=O)(=O)N2CCN(S(=O)(=O)c3ccc(OC)cc3)CC2)cc1	-	-	-	-	0
O=C(NCCN1CCN(C(=O)c2cc3ccccc3oc2=O)CC1)c1cc2ccccc2oc1=O	0	?	0	0	-
O=C(c1ccc2c(=O)n(Cc3ccco3)c(=S)[nH]c2c1)N1CCN(Cc2ccccc2)CC1	0.63µM	0	0	0	0
Cc1cc2c(s1)c1cnn(Cc3ccc(C(F)(F)F)cc3F)c(=O)c1n2C	-	-	-	-	0
COc1ccc(S(=O)(=O)N2CCC(C(=O)NCc3cccc(OC)c3)CC2)cc1	1.6µM	0	0	0	0
Cc1cc2[nH]c3c(=O)n(Cc4ccccc4F)ncc3c2s1	-	-	-	-	0
O=C1OCCC1Sc1nnc2c(n1)[nH]c1ccccc12 (stereo not drawn)	-	0	-	-	-
Cc1cc2c(s1)c1cnn(Cc3ccc(Cl)cc3)c(=O)c1n2C	-	-	-	-	0
O=S(=O)(c1cccs1)N1CCN(S(=O)(=O)c2cccs2)CC1	0.4µM	-	0	0	0
